From PubChem BioAssay AID485313 (National Center for Advancing Translational Sciences (NCATS), 2010)
Out of some 320,000 compounds screened, about 7,600 (2.4%) were called active. A call without a number means that no potency is given here. Inconclusive results (about 3%) are left out. The call rests on the fitted dose curve; in most records, active means well fitted activation curve with a large enough effect; inconclusive means small, poorly fitted or top-dose-only effect; inactive means no such curve, though single readings can be large or run the other way. The full list was thinned out, with actives kept by preference.

Test: qHTS Assay for NPC1 Promoter Activators; further: nearly all actives have a fitted effect of over 60% in size
Details: Huh7 NPC1 promoter luciferase reporter, 24 h; series mostly up to 9.22 µM
Method in brief: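 Luciferase expression driven by the NPC1 promoter was measured in stably transfected Huh7 cells after a 24 h compound incubation, using a luciferase reagent and a luminescence read.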
Potency means the concentration at half of the fitted maximal effect.

SMILES	Potency
CCN(CC)CCCNC(=O)COc1ccc2oc3c(c2c1)CCCC3	inactive
COc1ccc(C(=O)Nc2ccccc2C(=O)N/N=C/c2ccc(O)c(OC)c2)cc1	inactive
O=C(NNC(=O)C1CCC1)c1ccccc1	inactive
COc1cc(/C=N/O)ccc1OCc1ccc([N+](=O)[O-])cc1	2.51 µM (active)
COc1ccc(F)cc1C(=O)COC(=O)c1n[nH]c(=O)c2ccccc12	inactive
O=C(c1ccncc1)N1CCN(c2ccc3ccccc3n2)CC1	inactive
Nc1ncc(CN2CCCC(C(=O)Nc3ccc(-c4ccco4)cc3)C2)cn1 (configuration not stated)	inactive
O=C(Nc1cccnc1)c1cccc(S(=O)(=O)N2CCCC2)c1	inactive
CC(=O)Nc1ccc(NC(=O)COc2ccc(-c3ccccc3)cc2)cc1	inactive
CN(Cc1ccccn1)Cc1nc(-c2ccc(Cl)cc2)no1	inactive
CC(OC(=O)c1ccccc1NCCO)C(=O)Nc1ccnn1C(C)C (configuration not stated)	inactive
CC(C)C(=O)Nc1c(O)c2ccccc2[nH]c1=O	inactive
C/C(=N\Nc1nc(Nc2ccccc2)nc(N2CCOCC2)n1)c1cccs1	inactive
O=C1Cc2cc(S(=O)(=O)Nc3cccc(F)c3)ccc2N1	inactive
Cc1cccc(C(=O)NCC(=O)OCC(=O)N(C)CC(=O)Nc2ccccc2Cl)c1	inactive
CCOc1ccc(OCC(=O)OC(C)C(=O)NC2CCCCC2C)cc1 (configuration not stated)	inactive
CN(CC(=O)Nc1ccc(F)cc1)CC(=O)N1CCCCC1	inactive
CC(=O)NC(NC(=S)Nc1c(C)n(C)n(-c2ccccc2)c1=O)C(Cl)(Cl)Cl (configuration not stated)	inactive
Cc1ccn(-c2cccc(-n3ccc(C)n3)n2)n1	3.16 µM (active)
CCN(CC(=O)Nc1ccc(OC)cc1)C(=O)c1ccc(Cl)c(S(=O)(=O)N2CCCC2)c1	inactive
CCN(CC)S(=O)(=O)c1ccc(N2CCOCC2)c(NC(=O)C(C)Oc2ccc(F)cc2)c1 (configuration not stated)	inactive
O=C(COC(=O)c1cccc(Cl)c1)NC1CCCCCCC1	inactive

SMILES	Potency
COc1cc(OC)c(N2CC(C(=O)Nc3cc(Cl)ccc3N3CCOCC3)CC2=O)cc1Cl (configuration not stated)	inactive
CC(C)(C)NC(=O)CSC(=Nc1ccccc1F)NC#N	3.98 µM (active)
Cc1cccc(NC(=O)c2ccc3ccccc3n2)n1	3.16 µM (active)
Brc1ccccc1C1N=C(c2ccccc2)NO1 (configuration not stated)	3.98 µM (active)
Cc1c(C(=O)NNC(=O)c2ccncc2)oc2ccccc12	inactive
COc1ccc(CNC(=O)COC(=O)c2c(C)nn(-c3ccccc3)c2C)cc1OC	inactive
CCN(CC(=O)NCc1cccs1)C(=O)/C=C/c1ccc(C)cc1	inactive
O=C(NCCc1ccc(F)cc1)c1ccc(S(=O)(=O)N2CCCCC2)cc1	inactive
S=C(NNC(=S)NC1CC2C=CC1C2)NC1CC2C=CC1C2 (configuration not stated)	inactive
CN(C(=O)CSc1nnc(-c2ccc3c(c2)OCO3)o1)C1CCS(=O)(=O)C1 (configuration not stated)	inactive
Cc1cccnc1CC(C)NC(=O)c1cc(COc2cncc(Cl)c2)on1 (configuration not stated)	inactive
O=c1c2ccccc2ccc2ccc(P(=O)(O)O)cc12	inactive
COc1ccc(NC(=O)COC(=O)c2n[nH]c3ccccc23)c(OC)c1	inactive
COc1ccc(CS(=O)/C(Cl)=C(/Cl)C(=O)Nc2ccc(OC)nc2)cc1 (configuration not stated)	inactive
COc1ccccc1C(=O)NCCC(=O)N(C)Cc1cccnc1	inactive
Cc1cc(C)cc(OCC(=O)Nc2ccc(N3CCOCC3)cc2N2CCOCC2)c1	inactive
COc1ccc(OCCCC(=O)Nc2cccc(S(=O)(=O)N3CCCCCC3)c2)cc1	inactive
O=C(N/N=C/c1cccc([N+](=O)[O-])c1)C1CC(=O)N(c2ccc(Br)cc2)C1 (configuration not stated)	inactive
O=C(Nc1ccc2c(c1)OCCO2)C1CCCC1	inactive
CN(C)CCn1c(=S)[nH]c2ccc(Cl)cc2c1=O	inactive
CC1CCc2sc(C(=O)NCC(c3ccco3)N3CCCCC3)cc2C1 (configuration not stated)	inactive
CC1(C(=O)OCC(=O)Nc2ncc(Cl)cc2Cl)CC1(Cl)Cl (configuration not stated)	inactive

SMILES	Potency
CCC(=O)N1CCCc2ccccc21	inactive
COc1ccc(OCc2cccc(C(=O)N3CCCC3)c2)cc1	0.447 µM (active)
CCc1cccc(C)c1N1C(=O)CN(Cc2ccccc2)C1=S	inactive
CC(C)(C)c1csc(NC2=NS(=O)(=O)c3ccccc32)n1	1.41 µM (active)
O=C(Nc1ccccc1)c1ccco1	inactive
O=C(Nc1cccc(-c2nc3ncccc3o2)c1)c1ccco1	inactive
O=C(COC(=O)C1(c2ccc(F)cc2)CCCC1)N1CCNC1=O	inactive
Cc1ccccc1-c1nc(C#N)c(NCc2ccco2)o1	inactive
CCN1C(=O)[C@@H]2[C@@H](c3ccc(-c4cccc(Cl)c4)cc3)N3CCC[C@@]3(C(=O)OC)[C@@H]2C1=O	inactive
O=C(/C=C/c1ccco1)NC(=S)Nc1ccccc1Br	inactive
COc1ccc(OCCNC(=O)c2cc(C3CC3)nc3c2cnn3C(C)C)cc1	inactive
COc1ccccc1OCCOc1ccc(/C=N/n2cnnc2)cc1	inactive
C=CCN(CC=C)S(=O)(=O)c1ccc(C(=O)Nc2sc3c(c2C(N)=O)CCCCC3)cc1	inactive
CCOc1ccc(S(=O)(=O)N2CCCCC2)cc1NC(=O)CN1CCCC1c1cccs1 (configuration not stated)	inactive
O=C(O)c1ccc(N/N=C/c2cn(-c3ccccc3)nc2-c2cccs2)cc1	1.26 µM (active)
COc1ccc(-c2cn3ccsc3n2)cc1	1.58 µM (active)
CCC(C)N(C(=O)CSc1ncnc2c1cnn2-c1ccccc1)C1CCS(=O)(=O)C1 (configuration not stated)	inactive
Cc1cccc(NC(=O)c2ccc3nsnc3c2)c1C	inactive
CCN(CC(=O)NCc1ccc(Cl)cc1)C(=O)c1c(C)noc1C	inactive
CSCCNC(=O)c1ccc2nc(Cc3ccccc3F)oc2c1	2.51 µM (active)
COc1ccccc1CC(=O)Nc1ccc([N+](=O)[O-])cc1OC	inactive
CCCC(=O)N1c2ccc(-c3csc(N)n3)cc2CC1C (configuration not stated)	2.82 µM (active)

SMILES	Potency
CC(=O)Nc1ccc(NC(=O)CSc2nnc(C3CC3)n2-c2ccccc2)cc1	inactive
COc1ccc(NC(=S)N2CCc3cc(OC)c(OC)cc3C2)cc1	inactive
Cc1ccc(NC(=O)C2CC(c3ccc(F)cc3)=NO2)cc1 (configuration not stated)	inactive
CCc1ccc(NC(=O)N2CCN(c3ccccc3)CC2)cc1	inactive
Nc1ccc2nn(-c3ccc(Cl)cc3)nc2c1	0.447 µM (active)
CC(C)c1nc2cc(C(=O)NC(C)c3cnn(C)c3)ccc2o1 (configuration not stated)	inactive
CCC1(C)CC(=O)NC1=O (configuration not stated)	inactive
CC(=O)Nc1ccc(S(=O)(=O)N2CCn3cccc3C2C)cc1 (configuration not stated)	inactive
Cc1nc(NC(=O)c2ccc3c(c2)OCCO3)ccc1Br	1 µM (active)
O=C(CNS(=O)(=O)c1ccc2c(c1)OCCCO2)N1CCN(c2ccc(F)cc2)CC1	inactive
CN(Cc1ccccc1)C(=O)c1ccc(COc2ccccc2)cc1	inactive
CCOc1ccc(C(=O)CCC(=O)NC2=NCCS2)cc1	inactive
O=C(Cc1nc2ccccc2[nH]c1=O)c1ccc(Cl)cc1	3.16 µM (active)
Cc1cc(NC(=O)CSc2nnnn2-c2ccc(F)cc2)no1	inactive
COC(=O)C1CCN(C(=O)c2cc(=O)[nH]c3ccccc23)CC1	inactive
COC(=O)C1=CO[C@@H](O[C@@H]2O[C@H](CO)[C@@H](O)[C@H](O)[C@H]2O)C2C1C[C@H](O)[C@@H]2C (some centres not stated)	inactive
Cc1ccc(-n2c(C)cc(C(=O)CSc3nnc4ccccn34)c2C)cc1	0.891 µM (active)
Cc1ccc(-c2csc(-c3cc(C)on3)n2)cc1	inactive
CCOC(=O)c1cn[nH]c1NC(=S)Nc1ccccc1	2.82 µM (active)
Cc1cccc(/C(N)=N/OC(=O)c2ccccc2Cl)c1	0.0891 µM (active)
O=C(COC(=O)Cc1ccc(Br)cc1)Nc1ccc(N2CCOCC2)cc1	inactive
CC1CCCCC12NC(=O)N(CC(=O)OCC(=O)NCc1ccc(F)cc1)C2=O (configuration not stated)	inactive

SMILES	Potency
COc1ccc(CNC(=O)c2ccc3oc(C(C)C)nc3c2)cc1	3.55 µM (active)
CCCOC1CCCN(C(=O)c2cc(COc3cncc(Cl)c3)on2)C1 (configuration not stated)	3.98 µM (active)
O=C(O)c1cccc(N=NN2CCCCCC2)c1	0.1 µM (active)
CSc1ccccc1OCc1cc(C(=O)N2C[C@H]3CC[C@H]2C3)no1	2.82 µM (active)
COc1ccc(NC(=O)CS(=O)(=O)c2ccccc2)cc1	inactive
Cc1ccc2cc(/C=N/NC(=O)[C@@H]3CCCN3)c(Cl)nc2c1	inactive
Cc1ccc2[nH]cc(CCCN3C(=O)c4ccccc4C3=O)c2c1	inactive
O=C(C(=O)N1CCc2ccccc2C1)N1CCc2ccccc2C1	inactive
CCCC(NC(=O)c1ccco1)c1nc2ccccc2[nH]1 (configuration not stated)	inactive
O=C(CSc1ncnc2c1nnn2Cc1ccc(F)cc1)NC1CCCC1	inactive
Cn1c(=NC(=O)c2cnccn2)sc2ccccc21	2 µM (active)
COc1ccc(Cn2c(=S)[nH]c3cc(C(=O)N4CCCCC4)ccc3c2=O)cc1	inactive
CC(=O)c1ccc(NC(=O)c2ccc3c(Cl)c4c(nc3c2)CCCC4)cc1	inactive
CCCn1c(=O)c(C(=O)Nc2cc(C)ccn2)c(O)c2ccccc21	inactive
CCOC(=O)c1cc(-c2ccccc2C)n(Cc2cc(C)no2)n1	inactive
CCCCNC(=O)Cn1nc(C)c(S(=O)(=O)N2CCOCC2)c1C	inactive
Cc1ccc(/C=C/C(=O)OCC(=O)Nc2cccnc2Cl)cc1	inactive
CC(C)CC(COCc1ccc(Cl)cc1)N1CCN(C(=O)c2ccc(C(F)(F)F)cc2)CCC1=O (configuration not stated)	inactive
CCN(CC)S(=O)(=O)c1cc(C(=O)Nc2ccccn2)ccc1C	2.24 µM (active)
